# TDP1 block: TDP1 (human) enzyme inhibition. Q9NUW8. recombinant TDP1, AlphaScreen DNA substrate cleavage. Potency, µM (doses to about 130 µM), for inactives: at the top dose activity change, negative = inhibition, actives largely listed as inhibitors. hit rate 0.28% among 350,000. AID 485290; also: % is scaled to controls: 0 for no effect and ±100 for the full control effect; nearly all actives have a fitted effect of over 40% in size
#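 E. coli-derived human Tdp1, 1 nM final. Cpd preinc 15 min RT; substrate 15 nM final, 5 min RT; AS bead mix 10 ug/ml final, 10 min RT. Signal loss = tyrosine-FITC cleavage. No-enzyme wells = max signal.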
# Rango dissoc inh: prevents RanGTP from dissociating the Rango-importin beta complex; Biochemical FRET Rango-importin beta, RanGTP-induced dissociation; Potency, µM (doses to about 46.1 µM), inactives show at the top dose activity change, negative = inhibition; hit rate 0.071% among 340,000; calls by dose curve; also: % of control where 0% means no effect; nearly all actives have a fitted effect of over 45% in size
#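 Rango (0.1 uM)–importin beta (0.25 uM) complex; RanGTP-RCC1 trigger; 45 min RT; CFP/YFP FRET read.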
# 12-LOX inh: blocks human arachidonate 12S-lipoxygenase | hit rate 1.1% among 580,000 | purified 12hLO, xylenol orange hydroperoxide absorbance | AID 1671190 | P18054 | Potency, µM (highest dose often 108 µM), without a hit: top-dose activity change, negative = inhibition, most hits filed as inhibitors; also: % is scaled to controls: 0 for no effect and ±100 for the full control effect
#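 Purified human 12hLO at 150 nM in 25 mM Hepes, 0.01% Triton X-100, pH 7.0, preincubated 15 min at room temperature with compound. Reaction started with 40 uM arachidonic acid, 30 min at room temperature. Hydroperoxide measured by Fe-xylenol orange, 573/405 nm absorbance ratio.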
# Rango-impB inh: Rango-importin beta binding inhibition; hit rate 0.031% among 340,000; Potency, µM (highest dose often 92.2 µM), for inactives: at the top dose inhibition of complex formation; Rango CFP/YFP FRET sensor + importin beta, 45 min; Q14974; calls by dose curve;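 also: 0% = DMSO wells and 100% = buffer wells lacking importin beta; nearly all actives have a fitted effect of over 15% in size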
#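 Inhibition scored from the CFP 486 nm/YFP 530 nm FRET ratio 45 min after adding 0.125 microM importin beta to 50 nM Rango biosensor preincubated 5 min with compound (room temperature, PBS with DTT, Tween-20, BSA). No-importin wells as positive control.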
# ClpP mod: qHTS Assay for Activators of ClpP | ATP-dependent Clp protease proteolytic subunit (Bacillus subtilis (strain 168)), P80244 | purified B. subtilis ClpP, FRET peptide cleavage, 20 min | Potency, µM (highest dose often 57.5 µM), inactives show top-dose activity change, negative = active | hit rate 1.9% among 340,000 | AID 651965, 2013; active = well fitted falling curve with a large enough effect; inconclusive = small, poorly fitted or top-dose-only effect; inactive = no such curve, though single readings can be large or run the other way; also: the source files actives as falling curves though it sought activators and does not explain the sign; nearly all actives have a fitted effect of over 65% in size
#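 Purified B. subtilis ClpP, 10 microg/mL final in Tris/HCl pH8 with KCl, BSA, glycerol and Tween-20, cleaved an Abz/nitrotyrosine-quenched decapeptide. Fluorescence (ex 320, em 430) was read at 0 and 20 min at room temperature. Delta was normalized to 5.8 microM ADEP and DMSO/no-enzyme controls.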
# TSG101-PTAP inh: blocks PTAP/TSG101 interaction to inhibit HIV-1 budding. Q99816. Fluorescence polarization, FITC-PTAP peptide / Tsg101 binding. Potency, µM (doses to about 115 µM), inactives show top-dose activity change, negative = inhibition, hits mostly inhibitors. 340,000 tested, under 10 active; active = well fitted inhibition curve with a large enough effect in the main read-out, with a control signal flat, not every such curve was filed as active; inconclusive = small, poorly fitted or top-dose-only effect, or effect the other way, or a change in a side signal; inactive = no such curve, though single readings can be large or run the other way; also: % of control where 0% means no effect
# Target sequence (Q99816 whole entry, looked up): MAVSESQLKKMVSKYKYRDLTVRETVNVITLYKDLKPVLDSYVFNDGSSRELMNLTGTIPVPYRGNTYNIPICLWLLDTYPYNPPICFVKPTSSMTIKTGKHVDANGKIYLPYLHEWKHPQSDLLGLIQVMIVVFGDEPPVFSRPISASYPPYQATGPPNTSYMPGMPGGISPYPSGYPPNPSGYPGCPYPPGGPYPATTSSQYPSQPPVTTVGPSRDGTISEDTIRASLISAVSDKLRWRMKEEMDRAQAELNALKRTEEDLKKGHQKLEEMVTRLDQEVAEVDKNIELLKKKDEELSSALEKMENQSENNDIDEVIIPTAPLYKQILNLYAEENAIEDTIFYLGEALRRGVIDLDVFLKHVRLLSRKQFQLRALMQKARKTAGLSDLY
#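 Tsg101 binding domain (10 uM final) was mixed with compound and a FITC-labeled PTAP peptide (50 nM final) in HEPES pH 7.5 buffer with NaCl, Tween 20, EDTA and TCEP; fluorescence polarization was read after 20 min at r.t.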
# * = called active by the depositor; ? = inconclusive; . = no result shown; [ ] = another dose, or the depositor's remark. This is a sample that favours compounds with a hit; in the whole collection about 2.4% have one here. Unless noted, calls follow the shape of the dose curve; as a rule, active = well fitted curve in the direction sought with a large enough effect; inconclusive = small, poorly fitted or top-dose-only effect, or another doubt; inactive = no such curve, though single readings can be large; an effect the other way counts as inactive or inconclusive. Potency is read from the fitted curve at half-maximal effect.
SMILES,TDP1 block,Rango dissoc inh,12-LOX inh,Rango-impB inh,ClpP mod,TSG101-PTAP inh
CNC(=O)c1ccc2nc(-c3ccccc3)c(-c3ccccc3)nc2c1,1%,.,.,.,5%,.
CCn1cc2c(n1)-c1c(oc(C(=O)Nc3cccc(C(F)(F)F)c3)c1C)CC2,4%,.,-25%,.,35µM*,.
O=C(O)c1ccc(NC(=S)NC(=O)C(c2ccccc2)c2ccccc2)cc1,7%,5%,?,2%,1%,-4%
CCOc1ccc2oc(C(=O)NCc3nc4ccccc4[nH]3)c(C)c2c1,3%[56.1 µM],-1%,-6%,0%,35µM*,-7%
COc1cc2cc(CN(CCO)S(=O)(=O)c3ccccc3Cl)c(=O)[nH]c2cc1OC,4%,-11%,2%,1%,28µM*,-7%
O=C(NC1(O)C(=O)c2ccccc2C1=O)c1c(Cl)cccc1Cl,-2%,14%,?,-4%,.,-9%
Cc1ccc2oc(-c3ccc(Br)cc3)nc2c1,.,.,-9%,.,.,.
Cc1cccc(NCc2cc(C(C)(C)C)c(O)c(C(C)(C)C)c2)c1,.,.,10µM*,.,.,.
O=C(Nc1ccccc1C(=O)O)c1cccc(NC(=O)c2ccccc2Br)c1,.,0%,?,-1%,.,0%
O=C(COc1ccc(-c2nnc3n2CCCC3)cc1)N1CCN(c2ccccc2F)CC1,.,.,37%,.,.,.
CCOC(=O)c1[nH]c2ccccc2c1NC(=O)CCN1CCN(C(=O)OCC)CC1,3%,2%,0%,-2%,22µM*,-3%
C=C(C)C(=O)Nc1cccc(C2=NOC3(C2)C[C@@H](C(N)=O)N(C(=O)c2ccc(OC)cc2)C3)c1 (some centres not stated),11µM*,16%,.,-8%,-4%,0%
COc1cccc(Nc2cc(CN3CCC(C)(NC(C)=O)CC3)cc(OC)c2)c1,.,.,40µM*,.,.,.
O=S(=O)(NC1CCSc2ccccc21)c1cccs1 (configuration not stated),.,.,-72%,.,.,.
CC1=C(C)CS(=O)N(S(=O)(=O)c2ccc(Cl)cc2)C1 (configuration not stated),5%,-5%,40µM*,-3%,0%,0%
Cc1cccc2cc(C#N)c(N3CCOCC3)nc12,.,18µM*,?,?,-5%,2%
CC1=C(C(=O)OCC2CCCO2)C(c2ccncc2)C2=C(CCCC2=O)N1 (configuration not stated),0%,-22%,129%,?,22µM*,-4%
COCCCNC(=O)CN1CCCc2nc(-c3ccncc3)ncc2C1=O,.,.,27%,.,.,.
C[C@H](NS(=O)(=O)c1ccc(C(C)(C)C)cc1)C(=O)NCc1cscn1,.,.,1%,.,.,.
Clc1ccccc1OCc1nnc(-c2ccccc2Br)o1,-10%,6%,35%,0%,0%,6%
Cn1ncc(S(=O)(=O)Cc2ccccc2)c(Cl)c1=O,5%,17%,14µM*,0%,.,-4%
C[C@@H]1COc2c(N3CCN(C)CC3)c(F)cc3c(=O)c(C(=O)O)cn1c23,4%[56.1 µM],.,.,.,.,.
O=C(/C=C/c1ccc(O)c(O)c1)NC(=O)c1ccccc1O,-5%,-2%,40µM*,0%,-3%,-3%
COC(=O)c1ccc2c(c1)C(C)(C)C(/C=C/c1ccc(OC)c(OC)c1OC)=[N+]2C,6%,-11%,2.5µM*,?,?,0%
Cc1ccc(C2NC(=O)N(CC(=O)Nc3ccc(C(F)(F)F)cc3)C3=C2C(=O)OC3)cc1 (configuration not stated),.,.,10µM*,.,.,.
CCCn1c(N)c(-c2csc(NC)n2)c(=O)n(C)c1=O,.,.,7.9µM*,.,.,.
CC(=O)c1ccc(CCCCCCCCCC(=O)O)s1,-1%,-4%,6%,-1%,1%,-5%
CCOC(=O)Cn1c(=O)cnc2ccccc21,-2%,3%,0%,-3%,?,-2%
CCN(CC(=O)NCc1ccc(F)cc1)Cc1nc2cc(Cl)ccc2c(=O)[nH]1,4%,7%,5%,?,7.1µM*,-8%

# Bioassay records (PubChem)
